# Assay outcomes: PubChem, Broad Institute
# A selection follows.
# aSyn UTR act: Activators via SNCA 5'UTR binding, MLPCN; 7.1% of 300,000 active; activity score, % (tested at 7.5 µM), hits read low; alpha-synuclein 5'UTR reporter, activators screen; in the data active = activity score below about -60%
# A number is an active result; - = inactive.
SMILES,aSyn UTR act
CC(Sc1nncn1C)C(=O)Nc1nnc(-c2ccccc2)s1 (stereo not given),-83
CCCOc1ccc(NC(=O)C2CC(=O)N/C(=N/N=C(C)/C=C/c3ccc(N(C)C)cc3)S2)cc1 (stereo not given),-79
CC(=O)Nc1ccccc1C(=O)C(=O)Nc1cccc(F)c1,-149
COc1ccc(-c2nsc3c(N4CCCCC4C)ncnc23)cc1 (stereo not given),-
O=C(Nc1ccc2c(c1)oc1ccccc12)c1cccnc1,-190
CN1CCc2c(sc(NC(=O)c3ccc4ccccc4c3)c2C(N)=O)C1,-108
c1ccc(CCNc2nc3ccccc3s2)cc1,-81
COC(=O)Nc1nc2c(s1)CCCC2,-86.8
COc1ccc(Nc2oc(COc3ccccc3OC)nc2C#N)cc1,-
Cc1ccc2nc(-c3ccc(SCC(=O)N4CCc5ccccc54)nc3)[nH]c2c1,-387.9
CCOC(=O)C1CCCCN1C(=O)CCc1c(C)nc2ncnn2c1C (stereo not given),-
Cc1cccc(-c2nnc3n2N=C(c2ccccc2)CS3)c1,-
Clc1ccc(SCc2nc3ccccc3[nH]2)cc1,-112
O=C(CSc1nnnn1-c1ccccc1)c1ccco1,-63
Cc1cccc(NC(=O)c2cccc(OC(=S)N3CCOCC3)c2)c1C,-66
Cc1cc(C(=O)OCC(=O)NCc2ccco2)c(C)n1-c1ccc(F)cc1,-
Cc1nc(Nc2cnc(/C=C/c3cc(C(=O)Nc4cccc(C(F)(F)F)c4)ccc3C)cn2)cc(N2CCNCC2)n1,-
Cc1ccc(-c2nnc(-c3cccnc3)o2)cc1,-113.1
COc1cc([C@@H]2c3cc4c(cc3[C@H](O)[C@H]3COC(=O)[C@H]23)OCO4)cc(OC)c1OC,-
O=C(Nc1ccc(Cl)cc1Cl)NC1CCCC1,-74.0
COc1ccc(O)c(/C=C(\C#N)C(=O)Nc2cccnc2)c1,-80
C=C(C)C1CC=C(C)/C(=N/Nc2ccccc2[N+](=O)[O-])C1 (stereo not given),-144
O=C(NCC1CCOCC1)c1ccc2nc(Cc3cccc(Cl)c3)oc2c1,-79.4
CCC(=O)Nc1ccc2nc(C3CC3)n(Cc3ccccc3)c(=O)c2c1,-200.7
S=C(Nc1ccccn1)c1ccccn1,-115
SMILES,aSyn UTR act
O=c1c2sccc2nc(SCc2cc(=O)n3cc(Br)ccc3n2)n1Cc1ccccn1,-90.4
COc1ccc(C2CC(c3ccc(Br)cc3)=NN2C(=S)Nc2ccccc2)cc1 (stereo not given),-78.1
O=C(Nc1cccnc1)c1ccc2ccccc2c1O,-137
COc1cc2c(cc1NC(=O)CSc1nccn1C)oc1ccccc12,-229
CCC(=O)NC(c1ccco1)c1cc(Cl)c2cccnc2c1O (stereo not given),-
O=C(CCSCc1ccccc1F)N1CCN(c2ccccn2)CC1,-78.1
CC(C)C(=O)NC(=S)Nc1sc2c(c1C(N)=O)CCCC2,-121
Cc1ccc(/C=N/Nc2nc(C(C)(C)C)cs2)o1,-123
O=C(CSc1nccn1-c1ncc(C(F)(F)F)cc1Cl)c1ccc(Br)cc1,-195
CCC1C(=O)n2nc(-c3ccccc3)cc2N=C1C (stereo not given),-143.4
O=C1/C(=C/c2ccc(O)c(O)c2)SC(=S)N1Nc1ccccc1,-146.2
COc1ccc(NC(=O)CSc2nnc(-c3cccc(O)c3)o2)cc1,-110
Cc1csc2ncc(C(=O)Nc3ccccc3Cl)c(=O)n12,-204
CCOC(=O)c1cnc(-n2nc(C)cc2C)nc1NNc1cc(-c2ccccc2)nc(C)n1,-
O=C(Nc1ccccc1)Nc1ccc(Br)cc1F,-163
COc1ccc(C2CC(c3cccs3)=Nc3ccccc3S2)cc1 (stereo not given),-163
COc1ccc2oc(C(=O)NCC3CCCO3)c(C)c2c1 (stereo not given),-125.6
COc1cc(-c2cc(C(=O)Nc3nc4ccccc4s3)c3ccccc3n2)cc(OC)c1OC,-65.3
COc1ccc(Nc2nc(-c3ccc4c(c3)NC(=O)CO4)cs2)cc1,-109.6
O=C(Nc1ccccc1[N+](=O)[O-])c1ccc(S(=O)(=O)N2CCCC2)cc1,-131.0
COc1ccc(OC)c(C2CC(=O)N3CN(c4ccc(C)c(Cl)c4)CSC3=C2C#N)c1 (stereo not given),-89.7
COc1cc([N+](=O)[O-])ccc1NC(=O)Nc1ccc2c(c1)OCCO2,-72
CCCCc1c(C)nc2cc(-c3ccco3)[nH]n2c1=O,-68
CC(=O)Nc1ccccc1OCC(=O)c1ccc2c(c1)OCO2,-99
CC(=Nc1cc(C(=O)c2ccccc2)ccc1N)C1=C(O)CC(C)(C)CC1=O,-76
SMILES,aSyn UTR act
O=C(Nc1ccccc1C(F)(F)F)c1cc2ncc(CCCl)cn2n1,-81
O=c1c(Br)c(NCc2ccccc2)cnn1-c1ccc(F)cc1,-68
Cc1c(C(=O)Nc2nc3ccccc3[nH]2)oc2c(Cl)cccc12,-136.1
CN(C)c1ccc(C2NC(=O)c3ccccc3N2)cc1 (stereo not given),-130.6
COC(=O)c1ccc(OS(=O)(=O)N(C)C)cc1,-87.8
Cc1cccc(NCc2nc3ccccc3n2C)c1,-193
O=C(Nc1ccc(-n2ccc(C(F)(F)F)n2)cc1)Nc1cccc(Cl)c1,-81
COc1cccc(N/C=C/C(=O)c2ccc(OC)c(OC)c2)c1,-97.3
O=C(NC(=S)Nc1ccccc1)C1CCCCC1,-62.5
N#Cc1c(N2CCCC2)nsc1-c1ccccc1,-180
COc1ccc(OCCSc2ncnc3nc[nH]c23)cc1,-81.2
COc1ccccc1NC(=S)N/N=C/c1ccc(O)cc1,-157
O=C(OCC(=O)c1cccc2ccccc12)c1ccc(CO)cc1,-98.2
COC(=O)Cc1ccc(NC(=S)Nc2ccccn2)cc1,-63
COc1ccc(N2CCc3c(C)nc4c(OC)cccc4c32)cc1,-
C(=C\c1nc(-c2ccncc2)no1)/c1ccccc1,-131.8
O=C(CSc1nc(-c2ccccc2)cs1)NCCN1C(=O)CSC1=O,-71
Cc1ccccc1/C=C/c1nc2ccccc2c(=O)[nH]1,-324.0
CC1=CC(=C2C(=O)c3ccccc3C2=O)C=C(C)N1C,-132
CC(C)(C)c1ccc(C(=O)N2CCCCCC2=O)cc1,-
Cc1ccc(CNc2ccc(N3CCOCC3)cc2)s1,-86
CCc1c(C)sc(NC(=S)Nc2nc(C)cc(C)n2)c1C(=O)OC,-98
Cc1ccc(OCC(=O)O/N=C(\N)c2ccncc2)cc1C,-129
CCNC(=S)N/N=C(\C)c1cccc([N+](=O)[O-])c1,-62
COc1cnn(-c2ccc(C)cc2)c(=O)c1SCc1ccccc1,-77
SMILES,aSyn UTR act
COc1cc(C2C(C#N)=C(N)Oc3cc4c(cc32)OCO4)cc(OC)c1OC (stereo not given),-
Cc1cc(C)c2cc(C(=O)Nc3ccccc3)[nH]c2c1,-81
CCN=c1scc(C)n1/N=C/c1ccsc1,-226.0
Cc1ccc(-c2noc(C3CCN(S(C)(=O)=O)CC3)n2)o1,-67
COc1ccc(OCC(=O)Nc2cccc(-c3nc4ccccc4[nH]3)c2)cc1,-159.0
Nc1ccccc1C(=O)NNC1=C(C(=O)C(F)(F)F)CCC1,-278
COC(=O)c1c(NC(=O)c2cccnc2)sc(C(=O)N(C)C)c1C,-84
Cc1ccc(Cn2ccc(=O)c(Cc3c(Cl)cccc3Cl)c2C)cc1,-
Cc1cc(NC(=O)C2CC2)ncc1NC(=O)c1ccccn1,-93
CCCOc1ccc(C(=O)Nc2cccnc2)cc1,-181
O=[N+]([O-])/C=C\c1ccc(N2CCCC2)c(F)c1,-142.5
Cc1ccc(C(C)C)c(OCC(=O)Nc2ccc3c(c2)nc(CCN2CCCCC2)n3C)c1,-
